Data published in PubChem BioAssay AID1159580 (chemical genetic matrix, 2015).
In all, about 5,500 compounds went through this assay and about 2,000 (36%) were called active. Another 18% or so got no clear call; they are omitted. Cut-off read from the data, not from the text of the source: active = normalized growth mostly below about 0.91 (no sharp cut-off); inconclusive = no clear call, values can overlap the other calls; inactive = mostly above about 0.92. Some of the results follow.

Assay: chemical genetic growth profiling, strain panel (AID 1159580);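 note: tested at 20 µM; growth read once vehicle control cultures reached saturation at 30 °C; 1 = growth at the plate median or of vehicle wells; lower values mean less growth of the strain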
Conditions: growth OD

Measured: normalized growth

COC(=O)[C@@H]1C(O)CC[C@H]2CN3CCc4c([nH]c5ccccc45)[C@@H]3C[C@@H]21 (some centres not stated)
inactive: S. cerevisiae deletion strains, locus YJR075W, strain HOC1, active compounds read low 0.993 | S. cerevisiae deletion strains, locus YKL009W, strain mrt4, active compounds read low 0.968 | S. cerevisiae deletion strains, locus YKL068W, active compounds read low 0.982 | S. cerevisiae deletion strains, locus YKL085W, strain MDH1 (second series), active compounds read low 0.982 | S. cerevisiae deletion strains, locus YKL085W, strain MDH1, active compounds read low 0.982 | S. cerevisiae deletion strains, locus YKL160W, strain elf1, active compounds read low 1.01 | S. cerevisiae deletion strains, locus YKL190W, strain CNB1, active compounds read low 0.994 | S. cerevisiae deletion strains, locus YKR001C, strain vps1, active compounds read low 0.979 | S. cerevisiae deletion strains, locus YKR026C, strain gcn3, active compounds read low 1.01 | S. cerevisiae deletion strains, locus YKR091W, strain srl3, active compounds read low 1.02 | S. cerevisiae deletion strains, locus YLL001W, strain dnm1, active compounds read low 1.02 | S. cerevisiae deletion strains, locus YLL026W, active compounds read low 1.01 | S. cerevisiae deletion strains, locus YLL041C, strain sdh2, active compounds read low 1.02 | S. cerevisiae deletion strains, locus YLR027C, strain aat2, active compounds read low 1.01 | S. cerevisiae deletion strains, locus YLR039C, strain RIC1, active compounds read low 0.977 | S. cerevisiae deletion strains, locus YLR058C, strain SHM2, active compounds read low 0.988 | S. cerevisiae deletion strains, locus YLR102C, strain apc9, active compounds read low 0.995 | S. cerevisiae deletion strains, locus YLR113W, strain HOG1, active compounds read low 1 | S. cerevisiae deletion strains, locus YLR221C, strain rsa3, active compounds read low 1 | S. cerevisiae deletion strains, locus YLR258W, strain gsy2, active compounds read low 1.01 | S. cerevisiae deletion strains, locus YLR262C, strain YPT6 (second series), active compounds read low 1 | S. cerevisiae deletion strains, locus YLR262C, strain YPT6, active compounds read low 0.962 | S. cerevisiae deletion strains, locus YLR268W, strain sec22, active compounds read low 1.01 | S. cerevisiae deletion strains, locus YLR320W, strain mms22, active compounds read low 1.01 | S. cerevisiae deletion strains, locus YLR330W, strain CHS5, active compounds read low 0.996 | S. cerevisiae deletion strains, locus YLR342W, strain FKS1 (second series), active compounds read low 0.978 | S. cerevisiae deletion strains, locus YLR342W, strain FKS1, active compounds read low 1.01 | S. cerevisiae deletion strains, locus YLR357W, strain rsc2, active compounds read low 1.01 | S. cerevisiae deletion strains, locus YLR370C, strain arc18, active compounds read low 1.02 | S. cerevisiae deletion strains, locus YLR371W, strain rom2, active compounds read low 0.976 | S. cerevisiae deletion strains, locus YLR384C, strain iki3, active compounds read low 1.02 | S. cerevisiae deletion strains, locus YLR418C, strain cdc73, active compounds read low 1.05 | S. cerevisiae deletion strains, locus YML016C, strain PPZ1, active compounds read low 0.983 | S. cerevisiae deletion strains, locus YML032C, strain rad52, active compounds read low 0.971 | S. cerevisiae deletion strains, locus YML120C, strain ndi1, active compounds read low 1.02 | S. cerevisiae deletion strains, locus YML124C, strain tub3, active compounds read low 0.991 | S. cerevisiae deletion strains, locus YMR058W, strain fet3, active compounds read low 1.01 | S. cerevisiae deletion strains, locus YMR078C, strain ctf18, active compounds read low 0.988 | S. cerevisiae deletion strains, locus YMR125W, strain sto1, active compounds read low 1 | S. cerevisiae deletion strains, locus YMR129W, active compounds read low 1.01 | S. cerevisiae deletion strains, locus YMR205C, strain PFK2, active compounds read low 1.03 | S. cerevisiae deletion strains, locus YMR223W, strain ubp8, active compounds read low 0.97 | S. cerevisiae deletion strains, locus YMR231W, strain pep5, active compounds read low 1.01 | S. cerevisiae deletion strains, locus YMR263W, strain SAP30, active compounds read low 0.995 | S. cerevisiae deletion strains, locus YMR307W, strain GAS1, active compounds read low 1 | S. cerevisiae deletion strains, locus YNL067W, strain RPL9B, active compounds read low 1.01 | S. cerevisiae deletion strains, locus YNL071W, strain lat1, active compounds read low 1.02 | S. cerevisiae deletion strains, locus YNL128W, strain TEP1, active compounds read low 1 | S. cerevisiae deletion strains, locus YNL153C, strain GIM3, active compounds read low 1.01 | S. cerevisiae deletion strains, locus YNL183C, strain NPR1, active compounds read low 0.973 | S. cerevisiae deletion strains, locus YNL209W, strain ssb2, active compounds read low 1.01 | S. cerevisiae deletion strains, locus YNL233W, strain BNI4, active compounds read low 1.01 | S. cerevisiae deletion strains, locus YNL248C, strain rpa49, active compounds read low 1.01 | S. cerevisiae deletion strains, locus YNL250W, strain rad50, active compounds read low 0.975 | S. cerevisiae deletion strains, locus YNL271C, strain bni1, active compounds read low 0.987 | S. cerevisiae deletion strains, locus YNL298W, strain CLA4, active compounds read low 0.975 | S. cerevisiae deletion strains, locus YNL307C, strain MCK1, active compounds read low 0.996 | S. cerevisiae deletion strains, locus YNL322C, strain KRE1 (second series), active compounds read low 1.01 | S. cerevisiae deletion strains, locus YNL322C, strain KRE1, active compounds read low 0.99 | S. cerevisiae deletion strains, locus YNR049C, strain mso1, active compounds read low 1.01 | S. cerevisiae deletion strains, locus YNR052C, strain pop2, active compounds read low 0.989 | S. cerevisiae deletion strains, locus YOL006C, strain TOP1, active compounds read low 1.01 | S. cerevisiae deletion strains, locus YOL012C, strain htz1 0.815 | S. cerevisiae deletion strains, locus YOL147C, strain pex11, active compounds read low 0.99 | S. cerevisiae deletion strains, locus YOR001W, strain rrp6, active compounds read low 1.02 | S. cerevisiae deletion strains, locus YOR061W, strain CKA2, active compounds read low 0.996 | S. cerevisiae deletion strains, locus YOR069W, strain VPS5, active compounds read low 0.992 | S. cerevisiae deletion strains, locus YOR070C, strain gyp1, active compounds read low 1.02 | S. cerevisiae deletion strains, locus YOR080W, strain dia2, active compounds read low 1.01 | S. cerevisiae deletion strains, locus YOR083W, strain WHI5, active compounds read low 1 | S. cerevisiae deletion strains, locus YOR106W, strain vam3, active compounds read low 0.997 | S. cerevisiae deletion strains, locus YOR136W, strain idh2, active compounds read low 0.99 | S. cerevisiae deletion strains, locus YOR144C, strain elg1, active compounds read low 0.983 | S. cerevisiae deletion strains, locus YOR184W, strain ser1, active compounds read low 0.981 | S. cerevisiae deletion strains, locus YOR231W, strain MKK1, active compounds read low 1.02 | S. cerevisiae deletion strains, locus YOR265W, strain rbl2, active compounds read low 0.998 | S. cerevisiae deletion strains, locus YOR270C, strain vph1, active compounds read low 1 | S. cerevisiae deletion strains, locus YOR290C, strain snf2, active compounds read low 0.971 | S. cerevisiae deletion strains, locus YOR316C, strain cot1, active compounds read low 0.981 | S. cerevisiae deletion strains, locus YPL051W, strain arl3, active compounds read low 0.995 | S. cerevisiae deletion strains, locus YPL055C, strain LGE1, active compounds read low 1.01 | S. cerevisiae deletion strains, locus YPL078C, strain atp4, active compounds read low 1.03 | S. cerevisiae deletion strains, locus YPL106C, strain sse1, active compounds read low 1 | S. cerevisiae deletion strains, locus YPL240C, strain hsp82, active compounds read low 1.01 | S. cerevisiae deletion strains, locus YPL241C, strain CIN2, active compounds read low 0.99 | S. cerevisiae deletion strains, locus YPL256C, strain CLN2, active compounds read low 1 | S. cerevisiae deletion strains, locus YPR119W, strain clb2, active compounds read low 0.994 | S. cerevisiae deletion strains, locus YPR141C, strain kar3, active compounds read low 0.981 | S. cerevisiae deletion strains, locus YPR163C, strain tif3, active compounds read low 0.988 | S. cerevisiae deletion strains, locus YPR167C, strain met16, active compounds read low 0.994 | S. cerevisiae deletion strains, strain wtn01, active compounds read low 0.995 | S. cerevisiae strains, strain wild type, active compounds read low 0.998
